Assay results from PubChem BioAssay (EPA / NIEHS).
Inconclusive results are not listed. Activity calls are given as the source filed them. Rule for the calls, unless noted: active = hit-call score of the fitted dose curve at least 0.9, where 1 is the maximum; inconclusive = response in the unintended direction; inactive = score below 0.9.

Assays:
[1] = TOX21_p53_BLA_p2_viability: Viability Assessment in the Tox21 HCT-116 p53 Agonism Beta-lactamase Assay, Phase 2 (AID 2283591);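 note: compound exposure lasted 16 h at 37 °C; actives lower the ATP signal meaning cytotoxicity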
Procedure, shortened: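 HCT-116 p53-bla cells (4000/well) rested 5 h at 37C, then received compounds in DMSO (217-fold dilution) for 16 h at 37C, 5% CO2. After the CCF4 read, CellTiter-Glo was added; ATP luminescence was read after 30 min at room temperature.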

[2] = molecular target: Cellular tumor antigen p53 (Homo sapiens) (UniProt P04637); assay: TOX21_p53_BLA_p3_ratio: Tox21 HCT-116 p53 Agonism Beta-lactamase Assay, Ratio, Phase 3 (AID 2283596)
Procedure, shortened: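 HCT116 p53-bla cells (4000/well) given compound in DMSO (217-fold dilution) after 5 h, incubated 16 h at 37C. CCF4-AM substrate 2 h at room temperature; 460/530 nm emission ratio, gain fitted against DMSO.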

[3] = TOX21_p53_BLA_p4_viability: Viability Assessment in the Tox21 HCT-116 p53 Agonism Beta-lactamase Assay, Phase 4 (AID 2283597);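 note: hits lower the luminescence signal meaning cytotoxicity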
Procedure, shortened: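 Cells plated, 5 h pre-incubation; DMSO compounds pinned (217-fold dilution); 16 h, 37C/5% CO2; CCF4-AM 2 h RT; CellTiter-Glo 30 min RT; luminescence read.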

[4] = molecular target: Cellular tumor antigen p53 (Homo sapiens) (UniProt P04637); assay: TOX21_p53_BLA_p5_ratio: Tox21 HCT-116 p53 Agonism Beta-lactamase Assay, Ratio, Phase 5 (AID 2283599)
Procedure, shortened: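 HCT-116 cells carrying a p53-inducible beta-lactamase reporter were seeded at 4000 cells/well and dosed after 5 h with compound in DMSO (217-fold dilution). After 16 h at 37C, CCF4-AM substrate was added for 2 h, and the 460/530 nm emission ratio was scored as gain-of-signal versus DMSO.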

[5] = molecular target: Cellular tumor antigen p53 (Homo sapiens) (UniProt P04637); assay: TOX21_p53_BLA_p4_ratio: Tox21 HCT-116 p53 Agonism Beta-lactamase Assay, Ratio, Phase 4 (AID 2283601)
Procedure, shortened: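 HCT116 cells carrying an inducible beta-lactamase reporter were plated at 4000 cells/well, rested 5 h, then exposed to compounds in DMSO (217-fold dilution) for 16 h at 37C. CCF4-AM substrate was loaded 2 h at room temperature; 460/530 nm emission ratio scored gain-of-signal versus DMSO.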

[6] = TOX21_p53_BLA_p5_viability: Viability Assessment in the Tox21 HCT-116 p53 Agonism Beta-lactamase Assay, Phase 5 (AID 2283600)
Procedure, shortened: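 4000 cells/well; 5 h pre-incubation; DMSO compounds pin-transferred, 217-fold dilution; 16 h, 37C/5% CO2; CCF4-AM 2 h RT; CellTiter-Glo 30 min RT; luminescence.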

[7] = CCTE_Harrill_HTTr_Viability_MCF7: CCTE's 6-hour Cell Viability Assessment for the High-Throughput Transcriptomics (HTTr) Platform, in MCF-7 cells cultured in DMEM + 10% fetal bovine serum, Harrill Lab (AID 2284010; active = hit-call score of the fitted dose curve at least 0.9, where 1 is the maximum; inactive = score below 0.9)
Procedure, shortened: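 MCF-7 cells in DMEM + 10% FBS, 384-well, exposed 6 h to an eight-point dilution series. Membrane integrity scored by high-content imaging of propidium iodide exclusion; bidirectional fit versus DMSO.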

[8] = CCTE_Harrill_HTTr_Apoptosis_MCF7: CCTE's 6-hour Apoptosis Assessment for the High-Throughput Transcriptomics (HTTr) Platform, in MCF-7 cells cultured in DMEM + 10% fetal bovine serum, Harrill Lab (AID 2284011; active = hit-call score of the fitted dose curve at least 0.9, where 1 is the maximum; inactive = score below 0.9)
Procedure, shortened: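 MCF-7 (DMEM + 10% FBS), 384-well; 8-pt dilution series, 6 h chemical exposure; caspase-3/7 activation via CellEvent Caspase 3/7 Green, HCI; bidirectional fit vs DMSO.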

[9] = CCTE_Harrill_HTTr_CellCount_MCF7: CCTE's Cell Proliferation Assessment for the High-Throughput Transcriptomics (HTTr) Platform, Harrill Lab (AID 2284012);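 note: cells exposed to compound for six hours; intended direction is loss of nuclei count meaning fewer cells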
Procedure, shortened: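 MCF7 cells exposed 6 hours to an eight-point dilution series; Hoechst-stained nuclei counted by high-content imaging. Bidirectional curve fitting against DMSO baseline.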

Measured: outcome

Cellular tumor antigen p53 (Homo sapiens), sequence (P04637 whole entry, looked up): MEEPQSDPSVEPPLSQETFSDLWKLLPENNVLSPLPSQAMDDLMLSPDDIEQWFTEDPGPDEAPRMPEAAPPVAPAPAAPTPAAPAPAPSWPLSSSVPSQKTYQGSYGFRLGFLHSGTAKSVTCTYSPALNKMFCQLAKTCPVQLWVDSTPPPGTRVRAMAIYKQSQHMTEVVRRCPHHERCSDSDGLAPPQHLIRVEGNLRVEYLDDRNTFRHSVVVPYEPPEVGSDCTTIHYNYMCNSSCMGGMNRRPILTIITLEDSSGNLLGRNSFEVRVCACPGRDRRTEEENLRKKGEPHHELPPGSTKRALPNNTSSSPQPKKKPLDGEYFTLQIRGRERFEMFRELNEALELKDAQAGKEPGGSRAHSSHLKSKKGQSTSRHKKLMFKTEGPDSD

CCO[Si](OCC)(OCC)OCC
inactive: [1] | [2] | [3] | [4] | [5]

Cn1c(=O)c2c(ncn2CC(O)CO)n(C)c1=O (stereo not given)
inactive: [1] | [2] | [3] | [4] | [5]

CC[C@H](CC[C@@H](C)[C@H]1CC[C@H]2[C@@H]3CC=C4C[C@@H](O)CC[C@]4(C)[C@H]3CC[C@]12C)C(C)C
inactive: all assays above

O=C(O)CNC(=O)c1ccccc1I
inactive: [1] | [2] | [4] | [6]

COc1ccc(Br)c(C)c1
inactive: [1] | [2] | [3] | [5]

CC12CC3CC(C)(C1)CC(N)(C3)C2
inactive: [1] | [2] | [3] | [4] | [5]

C=C[Si](OC(=C)C)(OC(=C)C)OC(=C)C
inactive: [1] | [2] | [4] | [6]

CN(C)CC/C=C1/c2ccccc2COc2ccc(CC(=O)O)cc21
not listed: [7] | [8] | [9]
inactive: all other assays above

O=C1OC(=O)c2ccccc21
inactive: [1] | [2] | [3] | [6] | [5]

CN(C)CCCN1c2ccccc2C(C)(C)c2ccccc21
inactive: [1] | [2] | [4]

CC(C)CCCC(C)NC(C)C (stereo not given)
inactive: [1] | [2] | [4]

CC(O)CN(CCCN(C)C)CCCN(C)C (stereo not given)
inactive: [1] | [2] | [4] | [6] | [5]

CS(=O)(=O)OCCCNCCCOS(C)(=O)=O
not listed: [7] | [8] | [9]
inactive: all other assays above

CC[N+](CC)(CC)CCOc1cccc(OCC[N+](CC)(CC)CC)c1OCC[N+](CC)(CC)CC
inactive: [1] | [2] | [3] | [4] | [5]

NC1CCN(c2cccc(Cl)n2)CC1
inactive: [1] | [2] | [4] | [6] | [5]

O=c1[nH]c2ccc(Cl)cc2o1
not listed: [7] | [8] | [9]
inactive: all other assays above

CN1C(=O)C[C@@H](C(=O)N[C@@H](Cc2cnc[nH]2)C(=O)N2CCC[C@H]2C(N)=O)NC1=O
inactive: [1] | [2] | [4] | [6] | [5]

O=C1c2ccccc2C(=O)c2cc(Cl)ccc21
inactive: [1] | [2] | [3] | [6]

CCCC(=O)CC
inactive: [1] | [2] | [3] | [6] | [5]

CCCc1nc(C(C)(C)O)c(C(=O)OCc2oc(=O)oc2C)n1Cc1ccc(-c2ccccc2-c2nn[nH]n2)cc1
inactive: [1] | [2] | [4]

O=C(Cc1cccs1)N[C@@H]1C(=O)N2C(C(=O)[O-])=C(C[n+]3ccccc3)CS[C@H]12
inactive: [1] | [2] | [4] | [6] | [5]

NC(=O)NC(=O)Cc1ccccc1
inactive: [1] | [2] | [3] | [4] | [5]

ClC1=C(Cl)C1(Cl)Cl
inactive: [1] | [2] | [3] | [6] | [5]

O=C1OC(CN2CCOCC2)CN1N=Cc1ccc([N+](=O)[O-])o1 (stereo not given)
inactive: [1] | [2] | [4] | [6] | [5]

Cc1ccc2c(c1)c1c3n2CCNC3CCC1 (stereo not given)
inactive: [1] | [2] | [4]

Cc1ccc(=O)n(-c2ccccc2)c1
inactive: [1] | [2] | [3] | [4] | [5]

CC(O)CO (stereo not given) (tested in a mixture with another compound)
inactive: [1] | [2] | [3] | [5]

CCCCCCCCCCCCCCCCSCC(COC)COP(=O)([O-])OCC[N+](C)(C)C (stereo not given)
inactive: [1] | [2] | [3] | [5]

c1cnc(N2CCN(Cc3ccc4c(c3)OCO4)CC2)nc1
inactive: [1] | [3]
